Compound activity (PubChem BioAssay)
UGM FP inh – M. tuberculosis UGM enzyme inhibitors, primary screen, biochemical, fluorescence polarization, single point | inhibition, % at 10 µM | AID 504406, 2011 | purified UGM, fluorescence polarization probe displacement | 0.06% of 320,000 active | UDP-galactopyranose mutase (Mycobacterium tuberculosis (strain ATCC 25618 / H37Rv)), …; in the data active = inhibition above about 10%, passing the limit was not always enough
FBA Mtb inh – Mtb FBA enzyme inhibitors, primary screen, biochemical, fluorescence, strain H37Rv | purified M. tuberculosis FBA, fluorescence read-out | inhibition, % at 1 µM | 2.3% of 360,000 active | Fructose-bisphosphate aldolase (Mycobacterium tuberculosis (strain ATCC 25618 / H37Rv)), …; in the data active = inhibition above about 27%
Rv3671c inh – Rv3671c serine protease inhibitors, primary screen, biochemical, fluorescence polarization, M. tuberculosis H37Rv. P9WHR9. inhibition, % at 5.96 µM. 0.048% of 320,000 active; in the data active = inhibition above about 38%;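 note: extracellular domain of Rv3671c used as enzyme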
Target sequence (P9WHR9 whole entry, looked up, the tested form may be a part): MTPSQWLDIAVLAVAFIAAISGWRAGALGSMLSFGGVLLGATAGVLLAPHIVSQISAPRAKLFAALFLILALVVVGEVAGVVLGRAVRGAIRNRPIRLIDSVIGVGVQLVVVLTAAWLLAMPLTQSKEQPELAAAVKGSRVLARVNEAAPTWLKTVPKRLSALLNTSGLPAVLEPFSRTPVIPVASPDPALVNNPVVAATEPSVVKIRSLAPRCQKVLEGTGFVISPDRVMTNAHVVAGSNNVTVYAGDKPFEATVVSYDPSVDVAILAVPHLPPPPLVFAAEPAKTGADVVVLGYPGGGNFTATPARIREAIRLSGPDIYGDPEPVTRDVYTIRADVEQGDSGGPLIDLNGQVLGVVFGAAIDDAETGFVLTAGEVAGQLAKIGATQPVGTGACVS
GDH-TPI inh – GDH-TPI coupling enzyme inhibitors, primary screen, artefact control for M. tuberculosis FBA inhibitor project, biochemical, absorbance, full deck; GDH-TPI coupled enzyme counterscreen, NADH absorbance; inhibition, % at 4.8 µM; 1.2% of 360,000 active; in the data active = inhibition above about 30%
PriA SSB inh – inhibitors of Klebsiella pneumoniae PriA binding to SSB C-terminal tail, primary screen, biochemical, AlphaScreen; AlphaScreen SSBct-PriA binding, biotinylated peptide; PriA–SSB C-terminal tail interaction (Klebsiella pneumoniae); inhibition, % at 33 µM; 0.6% of 430,000 active; in the data active = inhibition mostly above about 37%, no sharp cut-off; inactive = mostly below about 20%
Mtb betalactam – beta-lactam sensitization of Mtb H37Rv, H37Rv; M. tuberculosis H37Rv growth with meropenem, percent inhibition; AID 434955, 2010; 0.27% of 330,000 active; inhibition, % at 25 µM; call rule not given here;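 note: growth measured after seven days incubation then overnight dye step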
A number is an active result; . = inactive; ? = inconclusive; / = no result shown; + = active, no number. Only some compounds are listed: those with a hit (about 3.2% of all), similar ones and a draw of the others.

SMILES	UGM FP inh	FBA Mtb inh	Rv3671c inh	GDH-TPI inh	PriA SSB inh	Mtb betalactam
CCCN(CC(=O)Nc1cc(Cl)ccc1Cl)C(=O)/C=C/c1ccco1	.	.	.	.	.	.
CN(C)S(=O)(=O)c1ccc(-c2nnc(NC(=O)Cc3cccs3)o2)cc1	/	/	/	/	.	/
Nc1ccc2nn(-c3cc([N+](=O)[O-])ccc3O)nc2c1	.	.	.	.	.	.
O=C(Cc1ccc(F)cc1)c1ccc(O)cc1O	.	.	.	46	.	.
O=c1sc2ccccc2n1Cc1nnc(SCc2ccccn2)n1-c1ccccc1	/	/	/	/	.	/
O=C(CSc1n[nH]c(-c2ccc(S(=O)(=O)NC3CCCCC3)cc2)n1)N1CCCC1	.	125	.	.	.	.
Cc1ccc(NC(=O)c2cnn(-c3ccccc3)c2NC(=O)c2ccco2)cc1	.	181	.	.	.	.
Cc1cc(=O)oc2cc(O)cc(OCc3ccccc3)c12	/	+	/	31.0	.	/
Cc1ccccc1C(=O)/C=C1\NC(=O)CS1	.	.	.	48	.	.
O=C(CSc1nc2c(-c3ccccc3)c[nH]c2c(=O)n1C1CC1)Nc1ccc2c(c1)OCO2	/	/	/	/	.	/
Cc1c(C(=O)C(=O)N2CCC3(CC2)OCCO3)c2ccccc2n1C	.	.	.	46	.	.
COc1ccc(S(=O)(=O)Nc2cc(N3CCCS3(=O)=O)ccc2OC)cc1C	/	/	/	/	.	/
Cc1ccc(NC(=O)C(=O)NCc2cccs2)c([N+](=O)[O-])c1	/	/	/	/	56	/
Cc1ccc2cc3cc(C(=O)NCCC(C)C)oc3nc2c1	.	.	.	.	.	.
CC(=O)N1CCc2c(sc(N)c2-c2nc3ccccc3s2)C1	/	/	/	/	.	/
COc1ccc(C(=O)N2CCN(c3ccc([N+](=O)[O-])c(NCCc4ccc(OC)c(OC)c4)c3)CC2)cc1	.	.	.	.	.	?
O=C(CSc1nc2ccccc2o1)Nc1cnn(C2CCOC2)c1 (centres undefined)	/	/	/	/	.	/
CN(C)c1nc(NCc2ccccc2)nc(NN=Cc2ccc3c(c2)OCO3)n1	/	/	/	/	.	/
COc1ccc(C=NNc2cc(C)nc(N)n2)cc1	/	/	/	/	.	/
CN(C)C(=S)NN=C(c1ccccn1)c1ccccn1	/	/	/	/	162	/
Cc1cc(N/N=C/c2ccccc2)nc(N)n1	.	.	.	42	.	.
Cc1c(C(=O)Nc2ccc(S(=O)(=O)N3CCOCC3)cc2)cccc1[N+](=O)[O-]	.	+	.	.	.	.
CCN(CC)S(=O)(=O)c1ccc(C(=O)ONC(=O)c2ccc(OC(F)F)cc2)cc1	/	/	/	/	.	/
COc1ccccc1N1CCN(CCNC(=O)C(=O)NC2CCCCC2)CC1	/	/	/	/	.	/
C=CCn1sc(N)c(C#N)c1=N	/	/	/	/	.	/
SMILES	UGM FP inh	FBA Mtb inh	Rv3671c inh	GDH-TPI inh	PriA SSB inh	Mtb betalactam
CC(OC(=O)c1ccc(O)cc1O)C(=O)c1cccc(Cl)c1 (centres undefined)	/	/	/	/	.	/
C(=NN1CCN(C2c3ccccc3-c3ccccc32)CC1)c1cccs1	/	/	/	/	.	/
CN(C)CCCN(C(=O)c1ccc(C(=O)c2ccccc2)cc1)c1nc2cc3c(cc2s1)OCO3	.	.	.	.	44	.
COc1ccc(C(=O)CCN2CCN(c3ccc(OC)cc3)CC2)cc1	.	.	.	.	.	.
CCN1CCN(c2nc3ccccc3nc2C(C#N)S(=O)(=O)c2ccc(C)cc2)CC1 (centres undefined)	.	.	.	.	.	.
COc1ccc(/C=C2\SC(=O)N(CC(=O)NNC(=O)c3ccccc3O)C2=O)cc1	.	.	.	33	.	.
O=C(NN=Cc1ccc(O)cc1)/C(=C/c1ccccc1)CCO	/	/	/	/	.	/
Cc1nnc(NC(=O)CSc2nnc(-c3cccs3)o2)s1	/	/	/	/	.	/
COc1ccc(NC(=O)c2csc(Nc3ccc(OC(F)F)cc3)n2)cc1OC	/	/	/	/	+	/
Cc1ccc(OCC(=O)N/N=C/C=C/c2ccco2)cc1C	.	.	.	37	/	.
Cc1cc(/C=C2/NC(=O)NC2=O)c(C)n1-c1ccc(N2CCOCC2)cc1	.	.	.	34	.	.
N#C/C(=C\c1cccc([N+](=O)[O-])c1)C(=O)NCc1cccnc1	/	.	.	.	.	.
COc1ccc2cc3cc(C(=O)NCc4cccnc4)oc3nc2c1	.	+	.	.	.	.
NS(=O)(=O)c1ccc(CCNC(=O)COc2ccc3c4c(c(=O)oc3c2)CCC4)cc1	.	.	.	.	.	.
CCn1ccc(C(=O)Nc2nnc(-c3ccno3)o2)n1	/	/	/	/	28	/
O=C1/C(=C\c2ccc(O)cc2)SC(=S)N1/N=C/c1ccc(O)cc1	.	.	.	38	/	.
CC(=NNc1ncc(C(F)(F)F)cc1Cl)c1ccncc1	/	/	/	/	.	/
O=C(/C=C/c1ccccc1Cl)c1ccc(O)cc1	.	.	.	35	.	.
COc1ccc(Cc2cc(NCc3ccccc3)c3ncn(C(C)C)c3c2)cc1	.	.	.	.	66	.
CN(C)C(=S)NCc1ccccc1	.	.	.	.	.	.
O=C1CCC/C1=C/Nc1ccc(Cl)cc1	.	.	.	32	.	.
COc1ccc(NC(=O)Cn2cc(C(=O)c3ccco3)c3ccccc32)cc1	.	.	.	31	.	.
Cc1c(Cl)cccc1S(=O)(=O)NCc1cccnc1-c1ccsc1	/	/	/	/	.	/
Cn1c(=O)c2cc(NC(=O)NCCc3ccccc3)ccc2n1Cc1cccc(C(F)(F)F)c1	/	130.2	/	.	/	/
Cc1cc(C)c2nc(C)cc(Nc3ccc(C(=O)NCCO)cc3)c2c1	.	.	.	59	.	.
SMILES	UGM FP inh	FBA Mtb inh	Rv3671c inh	GDH-TPI inh	PriA SSB inh	Mtb betalactam
Cc1c(Cl)cccc1NC(=O)CC1SCCNC1=O (centres undefined)	.	.	.	.	.	.
CC(=O)Oc1ccc2oc(C)c(C(=O)N3CCOCC3)c2c1	.	.	.	.	.	.
Cc1c(CC(=O)NCCCC(=O)O)c(=O)oc2cc3oc4c(c3cc12)CCCC4	.	.	.	.	.	?
Cn1c(C(=O)NN)cc2cc(Oc3ccccc3)ccc21	.	.	.	.	.	.
COc1cc2ccc(=O)oc2c(O[C@@H]2O[C@H](CO)[C@@H](O)[C@H](O)[C@H]2O)c1O	.	185	.	.	.	.
COc1ccc2nc(N(CCN(C)C)C(=O)/C=C/c3cccs3)sc2c1	.	.	.	32	.	.
c1ccc(-c2nnc(-c3ccco3)c(-c3ccco3)n2)nc1	/	/	/	/	114	/
Cc1nn(CC#N)c(=O)n1-c1ccc(C(C)C)cc1	.	.	.	.	.	.
CNC(=O)Cc1ccc(-n2c(=O)c3ccccc3n(CC(=O)Nc3ccc(C(=O)OC)cc3)c2=O)cc1	/	/	/	/	.	/
O=C(O)CC1S/C(=N\N=C2\CSC(=O)N2)NC1=O (centres undefined)	/	/	/	/	64	/
